# Rows were chosen to be rich in hits. Some 3% of all compounds tested hit in one or more screens of this group.
# HEK293 viab: reduces viability of HEK-293 SNCA reporter cells. Potency, µM (doses to about 57.1 µM), most hits filed as cytotoxic. HEK-293-SNCA-luc viability, GF-AFC fluorescence, 24 h. 150,000 compounds, 0.12% hits; note: nearly all actives have a fitted effect of over 30% in size
#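 HEK-293-SNCA-luc cells (1500/well) plated 24 h, then exposed 24 h to a dilution series; GF-AFC added 30 min at 37C, fluorescence 405/540 nm; normalised to medium-only and DMSO wells, Hill fit.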
# IP6K1 inhibitor: inhibitors of human IP6K1. Q92551. IP6K1 kinase, ADP-Glo luminescence, 2 h; stronger effect = lower value. activity change, % (series mostly up to about 58 µM). 140,000 compounds, 0.81% hits. AID 1645851; in the data active = activity change below about -25%
# Target sequence (Q92551 whole entry, looked up): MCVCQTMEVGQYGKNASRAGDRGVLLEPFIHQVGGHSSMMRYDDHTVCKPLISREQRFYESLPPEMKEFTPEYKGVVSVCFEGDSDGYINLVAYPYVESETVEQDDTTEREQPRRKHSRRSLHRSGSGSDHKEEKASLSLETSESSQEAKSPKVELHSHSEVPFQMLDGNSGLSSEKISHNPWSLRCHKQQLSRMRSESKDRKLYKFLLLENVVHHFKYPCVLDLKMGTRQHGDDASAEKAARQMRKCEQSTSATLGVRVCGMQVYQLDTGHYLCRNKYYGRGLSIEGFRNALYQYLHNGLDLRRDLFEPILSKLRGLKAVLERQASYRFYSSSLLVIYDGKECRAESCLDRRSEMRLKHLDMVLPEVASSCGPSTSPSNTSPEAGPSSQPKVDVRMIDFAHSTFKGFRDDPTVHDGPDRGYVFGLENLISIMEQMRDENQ
#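 ADP-Glo luminescence measures ADP made by human IP6K1 during a 2 h RT reaction with ATP/IP6 (mix at 1.3 mM/130 uM); top library doses 57.5 and 19.1 uM final.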
# KDM5B inhibitor: KDM5B demethylase inhibition; Q9UGL1; Potency, µM (series often up to 57.7 µM), actives largely listed as inhibitors; KDM5B demethylase, FDH-coupled NADH fluorescence (FDH is formaldehyde dehydrogenase); 220,000 compounds, 2.6% hits; note: nearly all actives have a fitted effect of over 70% in size
#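 Measured: NADH fluorescence change, 30 min, RT. System: KDM5BΔAP 200 nM final, H3K4me3 peptide, α-KG, Fe(II), ascorbate, NAD⁺ plus FDH, pH 7.5 HEPES. Compounds: titrated, 10 min pre-incubation with enzyme.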
# SNCA expr inhib: SNCA gene expression inhibition. 140,000 compounds, 0.17% hits. HEK-293 SNCA-luciferase knock-in, luminescence, 24 h. Potency, µM (doses to about 57.2 µM), hits mostly inhibitors. AID 1671194; note: nearly all actives have a fitted effect of over 45% in size
# IP6K1 conf: confirmation of human IP6K1 inhibitors; shares compounds with IP6K1 inhibitor; Potency, µM (highest dose often 49 µM), hits mostly inhibitors; 1,200 compounds, 13% hits; recombinant IP6K1 kinase, ADP-Glo luminescence, 2 h; AID 1645852; note: nearly all actives have a fitted effect of over 65% in size
# Hits are given with their value; – = inactive; ? = inconclusive; · = not tested or not shown; ! = repeats disagree; [ ] = another dose, or the depositor's remark. Unless noted, calls come from the whole dose curve; as a rule, active = well fitted curve in the direction sought with a large enough effect; inconclusive = small, poorly fitted or top-dose-only effect, or another doubt; inactive = no such curve, though single readings can be large; an effect the other way counts as inactive or inconclusive.
SMILES,HEK293 viab,IP6K1 inhibitor,KDM5B inhibitor,SNCA expr inhib,others
CCOC(=O)[C@H]1CN(C(=O)/C=C/c2ccccc2)[C@]2(C)C(=O)N(CC3CC3)c3ccccc3[C@H]12,–,–,·,–,
Cc1ccc(Cn2nc(C(=O)N[C@@H]3C(C)(C)[C@@H]4CC[C@@]3(C)C4)cc2-c2ccc(Cl)c(C)c2)cc1,–,–,·,·,
O=C(CCn1cccn1)N1C[C@H](c2cccc(F)c2F)[C@@H]2[C@H]1C1CCN2CC1,–,-33,–,–,IP6K1 conf=–
CCOc1ccc(CN(CCc2ccc3c(c2)OCO3)Cc2ccc(C)cc2)cc1,–,–,?,–,
N#Cc1cccc(-c2ccc3n(c2=O)C[C@H]2C[C@@H]3CN(C(=O)CSCC(=O)O)C2)c1,–,–,35µM,–,
CCOc1ccc(CN(CCc2ccc3c(c2)OCO3)Cc2cccc(OC)c2)cc1,–,-31,?,–,IP6K1 conf=–
CCOC(=O)[C@H]1CN(C(=O)OCC(C)(C)C)[C@]2(C)C(=O)N(CC3CC3)c3ccccc3[C@H]12,–,–,·,?,
O=C(O)C1=NOC2CN(Cc3cncs3)CC12 (centres undefined),–,–,?,–,
Cc1nc(-c2ccc(N(C)C)cc2)cc([C@H]2CN3CC[C@H]2C[C@@H]3CNC(=O)C2CC2)n1,–,–,?,–,
Cc1nc(-c2ccc(N(C)C)cc2)cc([C@H]2CN3CC[C@H]2C[C@@H]3CNC(=O)N2CCOCC2)n1,–,–,28µM,–,
Cc1ncsc1CCC(=O)N1C[C@@H](c2ccccc2)[C@@H]2[C@H]1C1CCN2CC1,–,–,–,?,
O=C(Nc1ccc(Br)cc1)c1cc(Br)cc(Br)c1O,–,-40,·,–,IP6K1 conf=23µM
CCOc1ccc(CN(CCc2ccc3c(c2)OCO3)Cc2cccc(Br)c2)cc1,–,-57,?,–,
Cc1ccc(-n2cccc2CC(=O)N2CCN(C3CCN(C)CC3)CC2)cc1,–,–,?,–,
N#Cc1cccc(-c2ccc3n(c2=O)C[C@H]2C[C@@H]3CN(C(=O)c3ccc(F)cc3)C2)c1,–,–,32µM,–,
O=C(Cc1ccc(F)cc1)N1CCN(Cc2ccccc2-c2cccnc2)CC1,–[12.5 µM],–,·,–,
CCN1CCN(C(=O)Cc2ccc(Nc3ncc(F)c(Nc4ccc(C(=O)Nc5ccccc5Cl)cc4)n3)cc2)CC1,24µM!,-33,·,–,IP6K1 conf=?
CSCC(=O)Nc1ccc2n(c1=O)C[C@H]1C[C@@H]2CN(C(=O)COc2ccccc2)C1,–,–,?,–,
COc1ccc(-c2cc([C@H]3CN4CC[C@H]3C[C@@H]4CNC(=O)N3CCOCC3)nc(C)n2)cc1OC,–,–,22µM,–,
COc1ccccc1-c1cc([C@H]2CN3CC[C@H]2C[C@@H]3CNC(=O)N2CCOCC2)n(C)n1,–,–,–,–,
Cc1nc(-c2ccc(N(C)C)cc2)cc([C@H]2CN3CC[C@H]2C[C@@H]3CNC(=O)C(C)(C)C)n1,?,–,32µM,?,
O=C(Nc1ccc(Br)cc1C(=O)c1ccccc1)c1ccccc1,–,–,–,–,
CC(C)=CCC[C@]1(C)C=Cc2c(O)c3c(c(CC=C(C)C)c2O1)O[C@]12C(=C[C@@H]4CC1C(C)(C)O[C@@]2(C/C=C(/C)C(=O)O)C4=O)C3=O,1.9µM,-25,·,·,
N#Cc1ccc(C(=O)N2C[C@@H]3C[C@H](C2)c2c(-c4ccccc4F)ccc(=O)n2C3)cc1,–,–,?,–,
N#Cc1cccc(-c2ccc3n(c2=O)C[C@H]2C[C@@H]3CN(C(=O)Nc3ccccc3)C2)c1,–,–,35µM,–,
SMILES,HEK293 viab,IP6K1 inhibitor,KDM5B inhibitor,SNCA expr inhib,others
COc1ccccc1NC(=O)Nc1ccc2n(c1=O)C[C@H]1C[C@@H]2CN(C(=O)C(=O)O)C1,–,–,?,–,
Cc1noc(-c2ccc(N3CC4CC(C3)c3cccc(=O)n3C4)nc2)n1 (centres undefined),–,–,22µM,–,
CCOC(=O)[C@H]1CN(C(=O)C2CCCC2)[C@]2(C)C(=O)N(CC3CC3)c3ccccc3[C@H]12,–,–,·,–,
Cn1nc(-c2ccc3ccccc3c2)cc1[C@H]1CN2CC[C@H]1C[C@@H]2CNC(=O)NCc1ccccc1,?,–,?,?,
Cc1ccccc1-c1ccc2n(c1=O)C[C@H]1C[C@@H]2CN(C(=O)Nc2cccc(F)c2)C1,–,–,?,–,
COCc1nnc2n1CCC(NC(=O)c1nn(C)c3ccccc13)CC2 (centres undefined),–,–,28µM,–,
